From publication PMC4336329 (PLoS ONE, 2015)
The campaign covered roughly 310,000 compounds. About 14,000 (4.5%) showed an effect of 50% or more. The effect is printed as a negative number. The full list was thinned out, with strong results kept by preference.

Target: human ether-à-go-go-related gene (hERG) potassium channel (human, UniProt Q12809)
Test: primary screen, population patch clamp on CHO cells stably expressing hERG; higher = less effect of the substance
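Also: peak tail current of the secondary pulse compared with the same well before compound.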

Chain of human ether-à-go-go-related gene (hERG) potassium channel (Q12809 whole entry, looked up): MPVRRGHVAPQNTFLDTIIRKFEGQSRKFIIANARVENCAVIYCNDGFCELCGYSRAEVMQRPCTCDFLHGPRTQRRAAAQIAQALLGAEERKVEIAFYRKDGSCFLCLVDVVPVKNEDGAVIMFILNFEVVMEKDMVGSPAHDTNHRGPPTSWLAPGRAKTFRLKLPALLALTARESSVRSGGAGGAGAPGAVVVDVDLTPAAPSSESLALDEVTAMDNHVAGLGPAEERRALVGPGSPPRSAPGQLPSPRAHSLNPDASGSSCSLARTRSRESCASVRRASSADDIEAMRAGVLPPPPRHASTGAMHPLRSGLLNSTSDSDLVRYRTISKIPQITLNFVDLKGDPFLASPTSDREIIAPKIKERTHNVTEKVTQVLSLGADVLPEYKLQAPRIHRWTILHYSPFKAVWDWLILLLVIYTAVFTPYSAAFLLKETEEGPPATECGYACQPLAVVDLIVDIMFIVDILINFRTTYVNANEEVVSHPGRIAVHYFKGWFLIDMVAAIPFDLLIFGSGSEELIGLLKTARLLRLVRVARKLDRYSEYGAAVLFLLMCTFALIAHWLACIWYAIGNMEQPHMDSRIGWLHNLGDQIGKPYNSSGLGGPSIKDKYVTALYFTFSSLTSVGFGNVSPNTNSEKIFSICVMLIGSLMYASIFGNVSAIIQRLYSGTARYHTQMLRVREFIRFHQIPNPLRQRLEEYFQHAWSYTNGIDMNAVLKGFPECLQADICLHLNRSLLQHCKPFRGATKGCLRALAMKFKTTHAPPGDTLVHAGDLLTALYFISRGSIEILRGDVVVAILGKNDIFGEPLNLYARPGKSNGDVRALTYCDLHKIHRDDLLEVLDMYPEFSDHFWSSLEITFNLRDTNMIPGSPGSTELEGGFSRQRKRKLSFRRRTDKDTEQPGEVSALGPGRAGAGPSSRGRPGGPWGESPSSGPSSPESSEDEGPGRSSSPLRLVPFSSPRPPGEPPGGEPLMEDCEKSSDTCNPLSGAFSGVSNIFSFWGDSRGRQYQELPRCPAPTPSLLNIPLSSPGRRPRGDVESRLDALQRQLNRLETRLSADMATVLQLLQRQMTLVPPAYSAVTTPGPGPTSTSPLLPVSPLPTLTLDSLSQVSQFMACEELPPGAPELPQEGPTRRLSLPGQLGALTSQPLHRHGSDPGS

SMILES | hERG current change (%, negative = inhibition) at 10uM
COc1ccc(-c2cc(=O)oc3cc(OC(=O)C4CCCCC4)c(Cl)cc23)cc1 | 11.2%
O=C(O)c1ccccc1C(=O)Nc1ccc(Br)c(C(F)(F)F)c1 | -70.6%
COc1ccc(S(=O)(=O)N2CCC(C(=O)NCCN3CCOCC3)CC2)cc1 | 14.2%
COCCCNCC(O)COc1ccccc1F (centres unmarked) | 5.58%
Cc1ccc(NC(=O)C2CSC3(C)CCC(=O)N23)cc1S(=O)(=O)N1CCCCCC1 (centres unmarked) | -55.4%
CCc1ccc(NC(=O)CSc2nnc(C3CC3)n2CC2CCCO2)cc1 (centres unmarked) | -22.4%
O=C(Nc1nnc(Cc2ccccc2F)s1)c1ccccc1Cl | 12.6%
Cc1ccc(CN2CCN(Cc3ccc(-n4cccn4)cc3)CC2CCO)cc1 (centres unmarked) | -78.1%
O=C(O)c1cccc(NS(=O)(=O)c2ccc(Oc3ccc(S(=O)(=O)Nc4cccc(C(=O)O)c4)cc3)cc2)c1 | 20.3%
CCOC(=O)N1CCc2c(sc(NC(=O)CCS(=O)(=O)c3ccccc3)c2C(N)=O)C1 | -10.8%
Cl.O=C1c2cccc3cccc(c23)C(=O)N1CC1CCN(CC(O)COc2ccc3ccccc3c2)CC1 (centres unmarked) | -46.1%
CCCc1cc(=O)oc2cc(OCC(=O)N3CCC(C(N)=O)CC3)ccc12 | -6.67%
FC(F)(F)c1cccc(Cc2noc(CN3CCCCC3c3ccccn3)n2)c1 (centres unmarked) | -8.11%
O=Nc1ccc(NOC(=O)c2ccccc2Br)cc1 | 3.45%
COc1ccc(S(=O)(=O)NNC(=O)c2sccc2-n2cccc2)cc1 | 2%
O=C(CSc1nc2c(c(=O)n1-c1ccc(Cl)cc1)SCC2)NCC1CCCO1 (centres unmarked) | -34.5%
CC1CCCN(CCCNC(=O)c2nn(C)c3c2CS(=O)(=O)c2ccccc2-3)C1 (centres unmarked) | -39.8%
Cc1ccc(NC(=O)CCN2CCc3ccccc3C2)cc1.Cl | -60.8%
COCCCNC(=O)c1ccc(CS(=O)(=O)c2ccc(Br)cc2)o1 | -14.3%
CCOC(=O)C1=C(O)CSC1=Nc1ccc(C)cc1 | -4.86%
CN1C(C(=O)NCc2cccc(Br)c2)CC2Cn3c(nc4cc5ccccc5cc43)C21 (centres unmarked) | -62%

SMILES | hERG current change (%, negative = inhibition) at 10uM
O=S(=O)(c1ccc(Cl)cc1)N1CCCN(c2ccc(C(F)(F)F)cn2)CC1 | -23.3%
COc1cccc(CN2CCN(C3CSCCSC3)CC2CCO)c1 (centres unmarked) | -13%
C=CCn1c(SCC(=O)Nc2cccc(S(=O)(=O)N(C)c3ccccc3)c2)nnc1C1CC1 | -69.8%
COc1ccccc1OCC(=O)N(Cc1nc(-c2ccccc2)no1)C(C)C | -12%
COc1cccc(C2C(C(=O)Nc3ccc(C)cc3C)=C(C)Nc3ncnn32)c1OC (centres unmarked) | 7.02%
CCOC(=O)N1CCC(Nc2c(NCCCN(CC)Cc3ccccc3)c(=O)c2=O)CC1 | 6.06%
Cc1ccc(C(=O)N/C(=C\c2ccc(-c3ccc(Cl)cc3)o2)C(=O)NCCCN(C)C)cc1 | -85%
O=C(CNC(c1ccccc1)c1ccccc1)Nc1cc([N+](=O)[O-])ccc1Cl | 10.7%
CCc1ccc(CNC(=O)c2cc3c(C)nc4ccccc4c3o2)cc1 | -11.5%
CCN1CCCC1CNCC(O)COc1ccc(C(C)(C)C)cc1C.O=C(O)C(=O)O (centres unmarked) | -54.4%
CC(C)C[C@H](NC(=O)c1nc[nH]c1C(=O)N1CC[NH2+]CC1)C(=O)OCc1ccccc1.[Cl-] | 20.5%
COc1ccc(-c2nc(CN3CCC(C(=O)NC4CCN(Cc5ccccc5)CC4)CC3)c(C)o2)cc1OC | 1.67%
CC(C)OC(=O)CCc1nc2ccccc2[nH]c1=O | 10.1%
CCCCN(C)CCN1C(=O)C2C(C(=O)Nc3cccc(OC)c3)C3C=CC2(O3)C1C(=O)NC1CCCCC1C (centres unmarked) | -14.7%
CCCCC[C@H]1CN(Cc2ccccc2)C(=O)[C@@H]1CC(=O)NCc1ccccc1 | -65.8%
CC(OC(=O)CCCOc1ccccc1)C(=O)NC(N)=O (centres unmarked) | 9%
CCCCOc1ccccc1C(=O)NNC(=S)NC(=O)c1ccccc1[N+](=O)[O-] | 3.48%
COc1ccc(-n2nc(C(=O)NCC(=O)NCc3ccc(F)cc3)c3ccccc3c2=O)cc1 | -12.1%
CS(=O)(=O)N1CCC(C(=O)N2CCC(Cc3ccccc3)CC2)CC1 | -15.1%
CCOc1ccc(C2C3=C(CC(C)(C)CC3=O)N(CC(=O)O)C3=C2C(=O)CC(C)(C)C3)cc1OCC | 5.47%
Cc1cccc(NC(=O)C2CCN(C(=O)[C@@H]3Cc4ccccc4CN3)CC2)c1 | -67.2%

SMILES | hERG current change (%, negative = inhibition) at 10uM
CC(C)C[C@@H](CO)N1CCN(C)CCC1=O | -4.26%
COc1ccc(CN(C)CCc2ccccn2)cc1OC.O=C(O)C(=O)O | -5.06%
CC(C)(C)c1cc(NC(=O)c2ccc(OC3CCCC3)cc2)no1 | 14.2%
Cc1nc2c(-c3ccccc3)c(C)nn2c(C)c1CCC(=O)N1CCOCC1 | -33.9%
O=[N+]([O-])c1ccc2c3n([n+]([O-])c2c1)CCN=C3c1ccc(Cl)cc1 | -29.6%
O=C(NCC(c1cccnc1)N1CCN(c2ccc(F)cc2)CC1)c1ccccc1 (centres unmarked) | -40.2%
CCN(CC(=O)NCc1ccc(F)cc1)C(=O)c1oc2ccccc2c1C | -43.9%
C/C(CC(=O)Nc1ccc(Cl)c(C(F)(F)F)c1)=N\NC(=O)c1cnccn1 | -25.8%
COc1ccc(C)cc1NC(=O)C(Sc1nnc2ccccn12)c1ccccc1 (centres unmarked) | -67.7%
Cc1ccc(NC(=O)CCC(=O)N/N=C/c2coc3ccccc3c2=O)cc1 | 0.733%
CCCN(CC(=O)Nc1ccccc1C)C(=O)c1ccc(N2CCCC2)c([N+](=O)[O-])c1 | -41.3%
COc1cc(CN2CCCCCC2)c([N+](=O)[O-])cc1OC | 3.94%
COc1ccc(S(=O)(=O)Cc2ccc(C(=O)NCCCN(C)c3ccccc3)o2)cc1 | -59.4%
O=C(CN1C(=O)NC2(CCc3ccccc32)C1=O)NCC(F)(F)F (centres unmarked) | 2.18%
O=C(CN1CCOCC1)N/N=C/c1ccccc1 | -14.4%
Cc1cccc(-c2nc3c(c(SCC(=O)N4CCOCC4)n2)Cc2c(CO)cnc(C)c2O3)c1 | 5.78%
O=C(CN1CCN(Cc2ccccc2)CC1)N=Nc1c(O)[nH]c2ccccc12 | -65%
CC(Oc1ccc(Cl)cc1)c1ccnn1S(=O)(=O)c1ccccc1 (centres unmarked) | 5.02%
CC1CCc2sc(C(=O)NCC(C)(C)N3CCOCC3)cc2C1 (centres unmarked) | -32.6%
Cc1ccccc1-c1noc(CNC(=O)COc2ccccc2)n1 | -10.4%
CCCCC(=O)N1CCN(c2ccc(OC)cc2[N+](=O)[O-])CC1 | -64.5%

SMILES | hERG current change (%, negative = inhibition) at 10uM
O=C(NCCN1CCOCC1)Nc1ccccc1 | -6.63%
O=C(c1ccc(NC2=NC3CS(=O)(=O)CC3S2)cc1)N1CCN(c2ccc([N+](=O)[O-])cc2)CC1 (centres unmarked) | -4.75%
O=Cc1ccnc(-c2ccc(OC(=O)c3ccco3)cc2)n1 | 7.26%
CN(C)S(=O)(=O)c1ccc(NC(=O)N2CCN(c3cccc(C(F)(F)F)c3)CC2)cc1 | 7.83%
Cn1c(=O)oc2cc(S(=O)(=O)NCCC(=O)Nc3ccc4c(c3)OCCO4)ccc21 | 2.4%
CCC(Oc1cc(Cl)ccc1Cl)C(=O)N1CCC2(CC1)OCCO2 (centres unmarked) | 4.7%
Cc1ccc(/C=N/NC(=O)Cn2cnc3ccccc32)o1 | 3.48%
CN1CCCN(C(=O)/C=C/c2ccc(F)cc2)CC1 | -23.7%
Fc1ccccc1-c1csc(=Nc2cccnc2)n1CC1CCCO1 (centres unmarked) | -16.8%
CCOc1ccc(CCNC(=O)Cn2cccc2C(=O)c2ccccc2)cc1OCC | -2.85%
Cc1cccc(C)c1OCC(O)CN1CCC(CN2C(=O)c3cccc4cccc(c34)C2=O)CC1.Cl (centres unmarked) | -76.2%
CCOc1cccc2sc(N(CCN(CC)CC)C(=O)c3ccc(S(=O)(=O)N4CCCC4)cc3)nc12.Cl | -24.2%
Cn1cnnc1SCc1cccc(Br)c1 | 0.347%
O=C(NCc1ccc2c(c1)OCO2)C1Cc2ccccc2CN1C(=O)c1ccco1 (centres unmarked) | -59%
O=C(C1CC1)N1N=C(c2ccc(Cl)cc2)CC1(O)C(F)(F)F (centres unmarked) | -0.113%
CC(C)(C)NC(=O)NCc1ccco1 | 8.48%
O=C(CN1CCN(Cc2ccccc2Cl)CC1)N/N=C/c1ccccn1 | -25.8%
CCOc1ccc(OCC)c(NC(=O)CN2CCN(c3cc(C)ccc3C)CC2)c1.Cl | -9.35%
Cc1cccc(C(=O)Nc2ccc(C(=O)Nc3ccc(O)cc3)cc2)c1 | 12.5%
COc1ccc(COCC(O)CN(Cc2ccccc2)C(C)C)cc1OC (centres unmarked) | 0.398%
